# Assay outcomes deposited in PubChem by National Center for Advancing Translational Sciences (NCATS).
# Compounds with a hit are over-represented: about 10% of the library has one in this group of screens.
# HP1b chromo inh: HTS for Inhibitors of HP1-beta Chromodomain Interactions with Methylated Histone Tails. AlphaScreen HP1-beta / biotin-H3K9me3 peptide binding. Potency, µM (titrated, usually from 114 µM), for inactives: top-dose activity change, negative = inhibition, most hits filed as inhibitors. actives 0.56% (n = 390,000); further: potency means the concentration at half of the fitted maximal effect; nearly all actives have a fitted effect of over 70% in size
#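 AlphaScreen: HP1-beta (50 nM) preformed 30 min with biotin-H3(1-18)K9me3 peptide (50 nM) in PBS pH 7.4, 0.01% Tween-20. Compound added for 30 min at RT, then streptavidin donor/nickel chelate acceptor beads (10 ug/mL) for 30 min.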
# BAZ2B block: qHTS Assay for Inhibitors of BAZ2B; AlphaScreen BAZ2B-H3K14Ac peptide displacement; Potency, µM (top dose mostly 114 µM), for inactives: at the highest dose activity change, negative = inhibition, most hits filed as inhibitors; actives 4.4% (n = 360,000); AID 504333, 2011; further: potency means the concentration at half of the fitted maximal effect; on the % scale 0 is the no-effect control and ±100 the full control effect; nearly all actives have a fitted effect of over 60% in size
#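 BAZ2B (50 nM) with biotin-H3(5-23)K14Ac peptide (50 nM) in PBS pH 7.4, 0.01% Tween-20, preformed 30 min, then compound 30 min at room temperature; top concentration 110uM. AlphaScreen streptavidin donor/nickel chelate acceptor beads (10 ug/mL final), 20 min dark, signal read.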
# Six1-Eya2 blk: qHTS Assay for Inhibitors of the Six1/Eya2 Interaction; AID 651725, 2012; AlphaScreen GST-Six1/His-Eya2 binding, biochemical; hits give low values; Homeobox protein SIX1 (Homo sapiens) + Protein phosphatase EYA2 (Homo sapiens), …; actives 0.56% (n = 360,000); activity change, % (test concentration not listed); in the data active means activity change below about -65%; inconclusive means mostly about -30% to -63%; further: on the % scale 0 is the no-effect control and ±100 the full control effect
#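 Homogeneous AlphaScreen proximity assay pairing GST-Six1 with His-tagged Eya2 (added as 5X mix: 250 nM and 500 nM) in 50 mM Tris pH 8.0, 300 mM NaCl, 1 mM TCEP. Glutathione donor and nickel acceptor beads; 1 h, 37 °C, dark.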
# JMJD2A Tudor inh: qHTS Assay for Inhibitors of JMJD2A-Tudor Domain. actives 4.4% (n = 390,000). AlphaScreen JMJD2A-Tudor / H3K4me3 peptide binding. Potency, µM (doses to about 114 µM), without a hit: at the top dose activity change, negative = inhibition, hits mostly inhibitors. Lysine-specific demethylase 4A (Homo sapiens), O75164. AID 504339, 2011; further: potency means the concentration at half of the fitted maximal effect; on the % scale 0 is the no-effect control and ±100 the full control effect; nearly all actives have a fitted effect of over 50% in size
# G9a block: qHTS Assay for Inhibitors of Histone Lysine Methyltransferase G9a | Histone-lysine N-methyltransferase EHMT2 (Homo sapiens), Q96KQ7 | G9a H3K9 monomethylation, AlphaScreen, 2 h | Potency, µM (top dose mostly 102 µM), for inactives: at the highest dose activity, negative = inhibition, usual class: inhibitors | actives 8.8% (n = 350,000); further: potency means the concentration at half of the fitted maximal effect; on the % scale 0 is the no-effect control and ±100 the full control effect; nearly all actives have a fitted effect of over 75% in size
#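 Using a bead-based AlphaScreen, monomethylated H3K9 product from 2 h room-temperature reactions (G9a 20 nM, peptide 500 nM, SAM 20 uM) was detected with 0.5 ug/mL rabbit anti-H3K9me1 antibody.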
# CtBP-E1A blk: qHTS Assay for Inhibitors of the CtBP/E1A Interaction. AlphaScreen GST-E1A/His-CtBP binding, 1536-well; hits give low values. activity change, % (no concentration beside the values). actives 0.49% (n = 340,000). AID 651724, 2012; in the data active means activity change below about -65%; inconclusive means mostly about -30% to -63%; further: on the % scale 0 is the no-effect control and ±100 the full control effect
#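 Homogeneous bead-based format: GST-tagged E1A captured on glutathione donor beads, His-tagged CtBP on nickel acceptor beads; compounds precede bead addition by 2 h at 37 °C.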
# The depositor's hits bear a star; ? = inconclusive; . = not tested or not shown; ! = not confirmed by another sample; [ ] = another dose, or the depositor's remark. Unless noted, the call rests on the fitted dose curve; in most records, active means well fitted inhibition curve with a large enough effect; inconclusive means small, poorly fitted or top-dose-only effect; inactive means no such curve, though single readings can be large or run the other way.
SMILES,HP1b chromo inh,BAZ2B block,Six1-Eya2 blk,JMJD2A Tudor inh,G9a block,CtBP-E1A blk
O=C(Nc1ccc(CN2CCCCC2)cc1)c1c(F)c(F)c(F)c(F)c1F,3.7%,-16.2%,7.6,-9.1%,24.5%[12.7 µM],-2.6
Cc1nc2nc(C)n(-c3ccccc3)c2s1,14.1%,-2.2%,-0.3,-27.6%,12.6µM*,-8.4
O=C(COC(=O)CC1CC2CCC1C2)Nc1ccccc1[N+](=O)[O-] (stereo unspecified),?,.,?,50.1µM*,.,-4.3
CC(C)=NNc1ncnc2nc[nH]c12,33.8%,.,18.7,25.1µM*,.,-21.2
C/C(=N\NC(N)=O)c1ccc(-n2ccnc2)cc1,28.3%,-8.6%,-4.6,-4.2%,19.8%[12.7 µM],1.3
Cc1ccc(/C=C/c2ccc3cccc(O)c3n2)s1,27.5%,30.5%,-8.0,-0.7%,28.2µM*,-2.6
O=C1c2ccccc2[C@@H]2CC(O)C(O)CCN12 (stereo partly specified),38.3%,.,2.0,-1.4%,.,2.3
Cc1[nH][nH]c(=O)c1C(c1ccc(-c2cccc(Cl)c2)o1)c1c(C)[nH][nH]c1=O,?,39.8µM*,2.1,44.7µM*,.,-17.6
COc1cc2ccc3c(CCN(C)C)cc(OC)c(OC)c3c2cc1OC,-1.4%,-38.7%,-10.7,-28.9%,.,.
CCCCn1nnnc1C(c1ccccc1)N1CCN(C(=O)c2ccco2)CC1 (stereo unspecified),.,.,3.8,.,.,0.4
COc1ccc(-n2nc(C(=O)Nc3ccc(C(C)=O)cc3)nc2-c2ccccc2)cc1,45.7%,-0.5%,.,-7.0%,?,.
CCOc1ccc(C(=S)N2CCOCC2)cc1OC,-15.5%,-3.4%,11.7,-7.5%,?,-1.6
CCCn1ncc(C(=O)N(C)C2CCCN(Cc3ccccc3F)C2)c1C (stereo unspecified),23.4%,-7.7%,2.5,-17.1%,-7.1%,1.1
CCOC(=O)c1[nH]c(C)c(CCC(=O)N2CCN(c3cccc(C)c3C)CC2)c1C,12.6%[57 µM],?,.,?,?,.
Cc1ccc(Cc2nc3ccccc3nc2SCC(=O)N2CCCc3ccccc32)cc1,25.4%[57 µM],3.6%,.,-17.5%,15.3%[59 µM],.
O=c1[nH]nc(SCc2nc3ccccc3s2)n1C1CC1,23.5%,-5.9%,-1.4,-16.3%,7.94µM*,.
O=C(CN1CCC(n2nnc3cc(F)ccc32)CC1)NCc1ccco1,12.4%,79.4µM*,-1.0,-23.5%,?,-13.7
O=C(c1cc2ccccc2oc1=O)N1CCN(c2ccc(Cl)cc2)CC1,33.0%,0.1%,.,1.0%,-6.0%[59 µM],.
COc1ccc(C(=O)C2CCCN(C(=O)/C=C/c3ccccn3)C2)c(C)c1 (stereo unspecified),30.4%,0.2%,-3.2,-5.4%,-36.0%,1.4
COc1ccc(Br)cc1C(=O)CCC(=O)OCC(=O)Nc1cc(C(N)=O)cc(C(N)=O)c1,16.7%,-20.3%,?,-2.4%,?,-69.9*
COc1ccc(CN2C[C@H](C)[C@@H](CC(=O)NCc3ccccc3)C2=O)cc1,4.4%,1.4%[57.1 µM],2.7,-10.0%,50.1µM*,1.9
Cc1ccc(-c2csc3nnc(SCC(=O)N4CCN(Cc5ccccc5)CC4)n23)cc1,1.4%,-38.5%,-6.0,-30.6%,25.1µM*,5.5
COc1cccc(CN2CCN(C(=O)c3oc4c(F)cccc4c3C)CC2=O)c1,3.3%,-30.7%,-1.4,-17.6%,41.4%,-0.2
O=[N+]([O-])c1ccc(O)c(N=Cc2sc3ccccc3c2O)c1,-35.1%,14.1µM*,0.2,44.7µM*,44.7µM*,-2.2
COc1ccc(/C=C/C(=O)Nc2ccc(Cl)c(Cl)c2)cc1OC,37.3%,10.1%,.,3.9%,-37.7%[59 µM],.
SMILES,HP1b chromo inh,BAZ2B block,Six1-Eya2 blk,JMJD2A Tudor inh,G9a block,CtBP-E1A blk
CCOC(=O)C1CCCN(CC(=O)N2CCCc3c2c(=O)oc2ccc(OCc4ccccc4)cc32)C1 (stereo unspecified),8.4%,-22.6%,.,39.8µM*,22.4µM*,.
COc1ccc(OCC(=O)NC(=S)Nc2ccc(N3CCOCC3)c(Cl)c2)cc1,-18.3%,?,-12.4,-25.0%,?,-5.9
C/C(=N\Nc1ccccc1Cl)c1ccc(-n2ccnc2)cc1,?,50.1µM*,-0.8,56.2µM*,10µM*,-4.8
CSc1nc(N2CCN(CCO)CC2)c2sc3nc(-c4ccco4)c4c(c3c2n1)CCC4,.,.,.,.,-13.9%[59 µM],.
COc1ccc(NC(=O)C(Cc2ccccc2)n2cccc2)c(OC)c1 (stereo unspecified),-4.4%[57 µM],35.5µM*!,-21.7,-26.3%,?,.
O=C(Nc1cccc(F)c1)/C(=C/c1ccco1)NC(=O)c1ccco1,-24.5%,-29.9%,-5.4,?,28.2µM*,-3.9
Cc1cc(C(=O)CSc2nc3ccccc3c(=O)[nH]2)c(C)n1CC1CCCO1 (stereo unspecified),-2.4%,-24.0%,-5.9,-25.5%,-31.7%,-0.4
O=C(CSc1nnc2scc(-c3ccccc3)n12)N1CCN(Cc2ccccc2)CC1,12.6%,3.0%,3.7,-17.4%,?,-8.7
CC1CCN(CC(=O)Nc2ccccc2-c2ccccc2)CC1,32.7%,18.8%,7.2,-2.6%,-0.3%[59 µM],5.4
Cc1ccc(-c2cc(C(F)(F)F)n3nc(C(=O)NCC45CC6CC(CC(C6)C4)C5)cc3n2)cc1,49.6%,-5.4%,.,-5.2%,11.8%[59 µM],.
Oc1ccc(/C=N/N2CCN(C3c4ccccc4-c4ccccc43)CC2)cc1,12.4%,-15.4%,?,-19.0%,-4.8%,-16.4
CC(C)(C)n1cnc2cc(NCc3ccc(Br)cc3)ccc21,?,31.6µM*,-27.0,20µM*,50.1µM*,-25.2
O=C1CC(=O)N(c2cccc(F)c2)N1,17.8%,-38.5%,-10.0,-11.3%,56.2µM*,-9.3
Cc1nn(-c2ccccc2)c2c1C(c1ccccc1)C(C#N)=C(N)O2 (stereo unspecified),-7.7%,?,-3.5,-15.1%[11.4 µM],?,-5.1
NC(c1csc(Nc2ncccn2)n1)C1CCCCC1 (stereo unspecified),.,.,?,.,.,-67.5*
